About 83,000 compounds went through this panel and 20% of them were active in at least one assay; those are over-represented in the sample as a whole.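 Growth was measured after 48 h exposure to one concentration of compound in 96-well plates. Values under 10 count as active.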 Values without a mark were called inactive. Calls of active or inactive are those of the source.
Assays:
Experiment in all cases: NCI-60 one-dose screen, 48 h (100 = growth as untreated, 0 = no growth, -100 = all killed)
Details in all cases: 10 µM unless noted
SN12C renal = test system: SN12C renal
UO-31 renal = test system: UO-31 renal
TK-10 renal = test system: TK-10 renal
CAKI-1 renal = test system: CAKI-1 renal
A498 renal = test system: A498 renal
CCRF-CEM leukemia = test system: CCRF-CEM leukemia
MOLT-4 leukemia = test system: MOLT-4 leukemia
SR leukemia = test system: SR leukemia
ACHN renal = test system: ACHN renal

Structure (SMILES)	growth (SN12C renal)	growth (UO-31 renal)	growth (TK-10 renal)	growth (CAKI-1 renal)	growth (A498 renal)	growth (CCRF-CEM leukemia)	growth (MOLT-4 leukemia)	growth (SR leukemia)	growth (ACHN renal)
CCOc1cc2c(cc1OCC)C(c1cc(C)c(O)c(C)c1)NCC2 (stereo not given)	95.7%	73.4%	107%	85.2%	88.1%	89.6%	96.3%	80.7%	–
COc1cc(NC(=O)CCSc2nc3ccccc3c(=O)n2CCc2ccccn2)cc(OC)c1OC	92.8%	85%	111%	89%	74.7%	83.2%	87.6%	–	–
Cc1ccc(OCCCCCCNCCO)c(C)c1	7.94% (active)	-21% (active)	28.9%	-8.91% (active)	35.3%	7.2% (active)	10.6%	11.2%	–
COc1cc(NC(=O)CCSc2nc3ccccc3c(=O)n2Cc2ccccc2)cc(OC)c1OC	82.9%	–	108%	72.5%	64.6%	74.5%	69.3%	–	78.5%
COc1ccc(C(O)(CCC(C)C)C(CN2CCOCC2)c2ccc(Cl)cc2)cc1 (stereo not given)	70.6%	–	86%	–	110%	34.2%	34.2%	10.7%	57.4%
COc1cc(C(=O)O/N=C(\N)Cc2cccc3ccccc23)cc(OC)c1OC	63%	–	-43.8% (active)	22.9%	44.6%	-5.01% (active)	1.56% (active)	-30.4% (active)	42.9%
Cn1c(=O)n(C)c2cc(CNCCNc3ccnc4cc(Cl)ccc34)ccc21	63.3%	36.9%	62.3%	66.2%	72.3%	58.5%	61.1%	3.33% (active)	–
O=c1oc2ccc(Br)cc2c(=O)n1-c1ccc(Cl)cc1F	1.42% (active)	7.61% (active)	7.09% (active)	-18.1% (active)	–	6.89% (active)	-8.39% (active)	–	–
Cc1ccc(F)cc1NC(=O)c1cc(Cl)ccc1Nc1ccccc1	32.1%	–	63%	48.2%	89.1%	45.8%	29%	44.2%	–
CN1C(=O)N(C)C2C1NN=c1s/c(=C\c3ccc(Cl)cc3Cl)c(=O)n12 (stereo not given)	30.9%	47.3%	83.7%	40.9%	–	15%	13.1%	4.89% (active)	–
CCCCCCCCCCOC(=O)c1ccccc1C(=O)OCCCC	–	81.3%	108%	–	121%	103%	95.4%	100%	109%
O=C(CSc1ncccc1C(=O)O)Nc1ccc(Oc2ccccc2)cc1	102%	–	105%	95.8%	96.7%	99.6%	84.6%	78.2%	107%
Cc1ccc(C)c(-c2csc(Nc3ccc(C)c(C)c3)n2)c1	66.3%	–	51.6%	78.2%	65.7%	6.99% (active)	24.9%	-6.45% (active)	58.9%
COc1cccc(-c2nn(C)c3sc(C(=O)NCCN4CCN(c5ccccc5F)CC4)cc23)c1	60.9%	–	83.9%	68%	39%	1.87% (active)	7.79% (active)	-39.5% (active)	85.3%
CC1(C)CC2(C)OC2C2(C1)N=NC(=Nc1ccccc1)O2 (stereo not given)	61.9%	20.8%	13.6%	57.4%	125%	10.7%	19.9%	11.3%	–
COC(=O)[C@H]1CCCN1C(=O)[C@H]1CCCN1C(=O)[C@H](Cc1c[nH]c2ccccc12)NC(=S)Nc1cc(C(F)(F)F)cc(C(F)(F)F)c1	51%	–	80.9%	38.6%	77%	–	29.4%	4.48% (active)	49%
COc1ccc(-c2cc(=O)c3c(OC)c4ccoc4c(/C=C/C=O)c3o2)cc1	13%	44.1%	68.7%	95.1%	78.8%	0.782% (active)	-8.67% (active)	-8.77% (active)	–
Cc1c(-c2noc(-c3ccc([N+](=O)[O-])cc3)n2)no[n+]1[O-]	98.3%	78.4%	153%	83.8%	117%	101%	101%	103%	–
CC(C)[C@H](NC(=O)Cn1cc(C(=O)O)nn1)C(=O)O	95.7%	88.7%	115%	89.4%	90.6%	113%	96.7%	–	–
O=C(Nc1ccc(F)cc1F)c1cc(Br)ccc1O	-7.89% (active)	–	2.49% (active)	-26.3% (active)	–	10.6%	0.366% (active)	–	1.37% (active)
CCN(CC)c1cc(C)c2cc(NC(=O)c3cccc(OC)c3)ccc2n1	79.1%	–	114%	73.2%	29.2%	24.8%	32.7%	43.5%	91.2%
COc1ccccc1C(=O)O/N=C(\N)Cc1cccc2ccccc12	67.3%	–	120%	77%	95.1%	80.1%	79%	82.1%	86.5%
CC(=O)SC1CC(=O)C=C2CCC3C4CCC(=O)OC4(C)CCC3C21C (stereo not given)	–	87%	93.8%	–	101%	101%	105%	111%	106%
O=C(Nc1ccccc1O)c1ccc(-c2ccc(Cl)cc2Cl)o1	89.8%	74%	102%	78.7%	86.4%	75.1%	65.6%	48.7%	–
COc1ccc(-c2nsc3c2NC(=O)CC3c2cccc(OC)c2)cc1 (stereo not given)	66.9%	–	61.9%	32.9%	27.4%	14.2%	32.2%	24.3%	55.1%
Cc1ccc(CN2CCC(C(=O)Nc3ccc(-c4cc5ccccc5[nH]4)cc3)CC2)o1	60.7%	47.5%	73%	71.7%	4.02% (active)	8.89% (active)	-4.18% (active)	14.1%	–
